Experimental data from PubChem BioAssay AID488890 (Southern Research Specialized Biocontainment Screening …, 2010).
Screen size: about 320,000 compounds; about 1,300 (0.41%) were called active. About 3% were inconclusive and are not listed. No rule for the calls is given here. Only a sample is shown. Results with a measured potency or affinity are listed apart.

Assay: growth inhibition of non-replicating M. tuberculosis (AID 488890);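 also: plate controls were DMSO cells for no effect and high antibiotic wells for full effect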
Settings: Mycobacterium tuberculosis non-replicating, at 25 µM, stronger effect = higher value

Row | Structure (SMILES) | inhibition [%]
1 | O=C(COC(=O)c1cncc(Br)c1)NCC1CCCO1 (configuration not stated) | 4.18
2 | N#Cc1ccc(S(=O)(=O)N2CCC(C(=O)Nc3cccc(C(=O)NC4CC4)c3)CC2)cc1 | 4.79
3 | COC(=O)C1=C(C)N(C(C)C)C(=O)C1(NC(=O)C1CCCCC1)C(F)(F)F (configuration not stated) | 7.64
4 | CCOc1ccc(C(NC(=O)CC)c2c(O)ccc3ccccc23)cc1 (configuration not stated) | 22.7
5 | COc1ccc(N2CCOCC2)c(NC(=O)c2cccs2)c1 | -2.48
6 | CN1C[C@H](C(=O)NC2(C)OC3(O)[C@@H]4CCCN4C(=O)[C@H](Cc4ccccc4)N3C2=O)CC2c3cccc4[nH]cc(c34)C[C@H]21 (some centres not stated) | 12.4
7 | CC1CCC(NC(=O)C2CC(O)CN2S(=O)(=O)c2ccc([N+](=O)[O-])cc2)CC1 (configuration not stated) | 11.1
8 | O=C(Nc1ccccc1N1CCOCC1)c1ccc2ccccc2n1 | 32.1
9 | CSCCC(NC(=O)c1ccco1)C(=O)N1CCC(C(N)=O)CC1 (configuration not stated) | -11.5
10 | COc1ccc(NC(=O)CN(C)C(=O)c2ccc3ccccc3n2)cc1 | -6.38
11 | O=C(Nc1cc(Cl)ncn1)c1ccccc1 | 5.29
12 | CCN(CC(=O)Nc1cccc(OC)c1)CC(=O)Nc1ccc(C)cc1Cl | 13.4
13 | O=C(Nc1ccc(Cl)cc1)C1CCCCN1S(=O)(=O)c1ccccc1 (configuration not stated) | 10.3
14 | Cc1cc(C)c(C)c(OCC(=O)O/N=C(\N)c2ccccn2)c1 | 13
15 | CCOC(=O)c1cccc(-n2cccc2/C=C2\NC(=O)N(CC(=O)O)C2=O)c1 | -4.64
16 | CC(NC(=O)C1CCC(CNS(=O)(=O)c2ccccc2)CC1)c1ccc2c(c1)OCCO2 (configuration not stated) | 0.52
17 | CC(=O)Nc1ccccc1Sc1ccccc1 | -2.8
18 | N#CCC(CNc1ncc(C(F)(F)F)cc1Cl)OC(=O)c1ccc(Cl)cc1 (configuration not stated) | 27
19 | CN(Cc1ccccc1)C(=O)c1ccco1 | 14.6
20 | CC(C)(C)N(Cc1ccccc1)C(=O)COC(=O)c1ccc([N+](=O)[O-])o1 | 4
21 | Cc1cc(NC(=O)CSc2nncn2N)no1 | -18
22 | COCc1cc(=O)[nH]c(Nc2nc3ccc(C)cc3o2)n1 | -3.8
23 | COC(=O)Cc1cc(=O)[nH]c(Nc2nc3ccccc3o2)n1 | 69

Row | Structure (SMILES) | inhibition [%]
24 | COc1cc(C(=O)NCCCNc2nc3c(C)cc(C)cc3cc2C#N)cc(OC)c1OC | 40.9
25 | Cc1[nH]n(-c2ccccc2)c(=O)c1N=Nc1ccc(Cl)cc1 | 22
26 | Cc1[nH]n(-c2ccccc2)c(=O)c1N=Nc1cccc(Cl)c1 | 1.75
27 | COc1ccccc1C(=O)COC(=O)c1ccccc1O | 26.5
28 | COc1ccc(OC)c(C(=O)COC(=O)c2ccccc2O)c1 | 51.8
29 | COc1ccc(/C=N/NC(=O)c2c(Br)cnn2C)c2ccccc12 | 8.73
30 | Cc1cccc(CCNC(=O)Cn2ncc3c([nH]c4ccccc43)c2=O)c1 | 3.21
31 | COc1ccc(NC(=O)CNC(=O)C23CC4CC(CC(C4)C2)C3)c(OC)c1 | 7.13
32 | COc1ccc(C(=O)NNC(=O)C23CC4CC(CC(C4)C2)C3)c(OC)c1 | 1.7
33 | Cc1cc(C)c2sc(N(CCCN(C)C)C(=O)CN3C(=O)c4ccccc4C3=O)nc2c1 | 16.6
34 | COc1cccc(NC(=O)C2C3C=CC(O3)C2C(=O)NCc2cccnc2)c1 (configuration not stated) | 7.86
35 | Cc1nc2ccc(NC(=O)c3ccc([N+](=O)[O-])cc3)cc2s1 | 41.2
36 | Cc1nc2ccc(NC(=O)c3ccc(Cl)c([N+](=O)[O-])c3)cc2s1 | -1.87
37 | COc1cc(-c2c(C#N)c(N)nc3c2c(C)nn3-c2ccc(C)c(C)c2)cc(OC)c1OC | 20.3
38 | COc1ccccc1Nc1c([N+](=O)[O-])cncc1[N+](=O)[O-] | 55.7
39 | Cc1ccccc1Nc1c([N+](=O)[O-])cncc1[N+](=O)[O-] | 76
40 | CCN(CC(=O)NCc1ccc(F)cc1)C(=O)c1ccc2c(c1)OCO2 | -2
41 | COc1ccc(C(=O)N2CCN(C)C(=O)[C@@H]2C)cc1OC1CCN(C(C)C)CC1 | -16.1
42 | Oc1ccc(C=NC2CCCCC2)c(O)c1 | -6.4
43 | CCn1c(O)c(C=NC2CCCC2)sc1=S | -4.02
44 | COCCOC(=O)c1c(C)oc2ccc(OC(=O)c3c(OC)cccc3OC)cc12 | 0.6
45 | CCOC(=O)Oc1ccc2oc(C)c(C(=O)OCCOC)c2c1 | 61.6
46 | CC(Oc1cc(Cl)ccc1Cl)C(=O)N/N=C\c1ccnn1C (configuration not stated) | 10.1

Row | Structure (SMILES) | inhibition [%]
47 | O=C(C[n+]1cc(-c2ccc(Cl)cc2)n2c1CCCCC2)c1ccccc1 | -12.8
48 | CC1CCC(C(C)C)C(OC(=O)C[n+]2cc(-c3ccc(Cl)cc3)n3c2CCC3)C1 (configuration not stated) | 49.4
49 | Cc1cc(C)nc(SC2=CS(=O)(=O)c3ccccc32)n1 | -0.38
50 | O=C(O)CSc1nnc(-c2ccccc2)o1 | -5.91
51 | CSc1nnc(-c2ccccc2)o1 | 17.4
52 | Cn1c(SC2=CS(=O)(=O)c3ccccc32)nc2ccccc21 | 58
53 | CC(C)c1ccc(N(C(=O)c2snc(C(N)=O)c2N)C(C(=O)NC2CCCC2)c2ccncc2)cc1 (configuration not stated) | 15.7
54 | COc1ccccc1-c1cc(C(F)(F)F)nc(NCc2cccs2)n1 | 13.2
55 | Cc1ccc(C(=O)N/C(=C\c2cn(C)c3ccccc23)C(=O)OCCN(C)C)cc1 | 1.18
56 | CCOC(=O)C1CCN(C(=O)C(C)Oc2ccc(C(=O)c3ccccc3)cc2)CC1 (configuration not stated) | 28.6
57 | COc1cc(-c2ccc3oc(-c4ccsc4)cc(=O)c3c2)cc(OC)c1OC | 72.1
58 | Cc1ncc([N+](=O)[O-])n1CC(=O)Nc1ccc(F)cc1F | -8.21
59 | CN(Cc1ccccc1)C(=O)Nc1ccc(Cl)cc1 | 48.8
60 | O=C1N=c2ccccc2=C1c1sc(=S)n(Cc2ccccc2Cl)c1O | -18.1
61 | Cc1cc(C)n(-c2ccc(C(=O)OC(C)C)cc2)n1 | 5.09
62 | CCOC(=O)c1ccc(-n2nc(C)cc2C)cc1 | 13.4
63 | CCOc1cc2c(cc1OCC)-n1cccc1C(c1ccccc1F)NC2 (configuration not stated) | 19.4
64 | CS(=O)(=O)Cc1ccc(C(=O)N2CCCC2c2cccs2)cc1 (configuration not stated) | 0.57
65 | O=C(NC1CCCc2c1cnn2-c1cc(F)cc(F)c1)c1ccccn1 (configuration not stated) | 25.6
66 | O=C(NC1CCCc2c1cnn2-c1cc(F)cc(F)c1)c1ccncc1 (configuration not stated) | 4.39
67 | CC(C)(C)OC(=O)NCCc1n[nH]c(=S)o1 | -4.45
68 | CSc1nc(O)c(N=Nc2ccc(F)cc2F)c(=O)[nH]1 | 13.2
69 | CCSc1nnc(C(N)Cc2ccccc2)o1 (configuration not stated) | 42.5

Row | Structure (SMILES) | inhibition [%]
70 | O=C(CSc1nnc(CNC(=O)c2ccco2)o1)c1ccccc1 | 17.8
71 | CCSc1nnc([C@@H](N)Cc2ccccc2)o1 | 4.66
72 | O=C(CSc1nnc(CNC(=O)c2ccco2)o1)Nc1ccccc1 | -9.27
73 | CN1CCN(c2ccc(NC(=O)COc3cccc4ccccc34)cc2)CC1 | 47.4
74 | COc1ccc(C2Sc3nncn3N2Cc2ccc(C#N)cc2)cc1 (configuration not stated) | 0.03
75 | C[C@H](NC(=O)OCc1ccccc1)c1nnc([C@H](C)NC(=O)OCc2ccccc2)o1 | 4.86
76 | C[C@H](NC(=O)OCc1ccccc1)C(=O)NNC(=O)[C@H](C)NC(=O)OCc1ccccc1 | 2.12
77 | Cc1ccc(C(=O)NNC(=O)CCC(=O)Nc2cc(C)on2)cc1 | 3.14
78 | CCOCC(=O)Nc1ccc(OCc2ccccc2)cc1 | 17.7
79 | CC(C)NC(=O)COc1ccc(OCc2ccccc2)cc1 | 62.9
80 | Cc1nc(SCCc2ccccc2)[nH]c(=O)c1C | 49.5
81 | CC1=C(C(=O)Nc2ccc(C)cc2C)C(c2ccc(C)o2)NC(=O)N1 (configuration not stated) | -0.04
82 | COc1cccc(C(=O)CN(C(=O)c2ccc(Cl)cc2Cl)N2C(=O)c3ccccc3C2=O)c1 | -6.55
83 | O=C(O)c1ccc(CNCc2ccc(Cl)cc2)cc1 | 9.88
84 | Cn1cnc([N+](=O)[O-])c1Cl | -10.2
85 | Cc1cccc(Sc2c([N+](=O)[O-])ncn2C)c1 | 22.6
86 | N#Cc1ccc(OCC(=O)NCCN2CCOCC2)cc1 | 2.06
87 | CCOC(=O)C1(CCc2ccccc2)CCN(Cc2cnc(N(C)C)s2)CC1 | 3.68
88 | Clc1ccccc1CSc1nncn1NC/C=C/c1ccccc1 | 19.6
89 | CC(C(=O)NC1CCCc2ccccc21)N1C(=O)C2CCCCC2C1=O (configuration not stated) | -6.5
90 | COc1ccc(NC(=O)NCCN2CCN(c3cccc(Cl)c3)CC2)cc1 | 31.4
91 | COc1ccc(N2CCN(CCCNC(=O)Nc3ccccc3)CC2)cc1 | 38.1
92 | CC1(C)CC(=O)C2=C(C1)N(c1ccc(F)cc1)C(=O)C2(O)C(F)(F)F (configuration not stated) | -0.41

Row | Structure (SMILES) | inhibition [%]
93 | Cc1cc(C(=O)Nn2cnc3ccccc3c2=O)ccc1[N+](=O)[O-] | -2.65
94 | Cn1c(=O)c([N+](=O)[O-])c(NCCc2ccccc2)c2ccccc21 | 30.3
95 | CC(C)c1c(C(=O)N/N=C/c2ccc(OCc3ccc(F)cc3)cc2)nnn1-c1nonc1N | 1.61
96 | CC(CN1CCCC1)OC(=O)C(c1ccccc1)c1ccccc1 (configuration not stated) | 10.8
97 | CCOc1ccc(C(O)C(CN2CCOCC2)c2ccccc2)cc1 (configuration not stated) | -1.32
98 | CCOC(=O)C(CN1CCCC1)c1ccccc1 (configuration not stated) | 4.41
99 | CCCCOc1ccc(C(O)C(CN2CCCCC2)c2ccccc2)cc1 (configuration not stated) | 12.8
100 | CCC(C(=O)c1ccc(O)cc1)c1ccccc1 (configuration not stated) | 21.7
101 | CN(C)CC(c1ccccc1)c1ccccc1 | -13.3
102 | CCCOc1ccc(C(=O)C(c2ccccc2)N2CCOCC2)cc1 (configuration not stated) | 33.3
103 | CCOc1ccc(C(=O)C(c2ccccc2)N2CCOCC2)cc1 (configuration not stated) | 56.8
104 | CCCCN(C(=O)Cc1ccc2c(c1)OCCO2)c1c(N)n(CCC)c(=O)[nH]c1=O | -17.1
105 | O=C(NCC(=O)N1CCN(C(c2ccccc2)c2ccccc2)CC1)c1ccc(Br)o1 | 13.5
106 | CCOc1ccc2nc(SCC(=O)N3CCN(C(=O)c4ccco4)CC3)sc2c1 | 28.7
107 | C/C(=N/NC(=O)c1cnccn1)c1ccncc1 | -12.7
108 | Cc1nc(Cl)c(S(N)(=O)=O)c(C)c1Cl | -6.51
109 | CC(C)Sc1nc2[nH]ncc2c(=O)[nH]1 | -7.65
110 | O=C(NCCO)c1ccc2c(c1)S(=O)(=O)c1ccccc1C2=O | -6.47
111 | Cc1ccc(S(=O)(=O)NC(=O)c2ccccc2F)cc1 | -3.32
112 | CCCOc1cccc(C(=O)NCCNC(=O)c2ccco2)c1 | -5.82
